# Values quoted from earlier work as cited in PubChem BioAssay AID977610.
# Hit rate of the full screen: of about 3,600 compounds, about 3,600 (100%) were called active. The limit is not given here; nearly all actives have Ki up to about 18000 µM. So high a share suggests a set chosen from earlier hits. Some of the results follow. Where a SMILES comes first, the peptide text is derived from it. Non-standard residues stand in square brackets, D forms with d. Square brackets hold non-standard residues; d marks the D form. Residues, ends and D or L forms follow the SMILES beside them. Peptide text beside a SMILES is read from it. [ ]: non-standard residue; d: D form. The star is where a group is joined. Orn(CH(NH2)2) = NC(N)NCCC[C@H](N)C(=O)O; Bz = O=C(c1ccccc1)*; Ahx = NCCCCCC(=O)O
# Test: PubChem AID 977610
# Settings: PDB protein-ligand complexes, literature Ki
compound,measurement,setting,value
CC(C)C[C@H](NC(=O)[C@H](CS)NC(=O)[C@@H]1CCCN1C(=O)[C@@H](NC(=O)[C@@H]1CCCN1C(=O)[C@@H]1CCCN1C(=O)[C@H](CS)NC(=O)[C@H](Cc1ccc(O)cc1)NC(=O)[C@H](CC(N)=O)NC(=O)[C@@H](NC(=O)[C@H](CCC(N)=O)NC(=O)[C@H](CS)NC(=O)CN)C(C)C)C(C)C)C(N)=O (H-GCQVNYCPPVPCL-NH2),Ki,"protein: urokinase-type plasminogen activator (uPA), PDB entry 4mny",1.96 µM (active)
CC(C)C[C@H](NC(=O)[C@H](CC(C)C)NC(=O)[C@H](Cc1cnc[nH]1)NC(=O)[C@H](CCCNC(N)N)NC(=O)[C@H](CC(C)C)NC(=O)[C@H](CC(C)C)NC(=O)[C@H](CC(C)C)NC(=O)[C@@H]1CCCN1C(=O)[C@H](Cc1cnc[nH]1)NC(=O)[C@@H](N)CCCNC(N)N)C(=O)N[C@@H](CCC(N)=O)C(=O)N[C@@H](CC(N)=O)C(=O)O (H-[Orn(CH(NH2)2)]HPLLL[Orn(CH(NH2)2)]HLLQN-OH),Ki,"protein: Estrogen receptor beta, PDB entry 4j24",0.05 µM (active)
O=C(NCC1(C2NC(c3ccccc3)=CS2)CCOCC1)c1cccc(-c2noc(C(F)(F)F)n2)c1 (centres undefined),Ki,"protein: HISTONE DEACETYLASE 7, PDB entry 3znr",0.036 µM (active)
Cc1ccc(Nc2ccccc2C(=O)O)c(C(=O)O)c1,Ki,"protein: Anthranilate phosphoribosyltransferase, PDB entry 4gkm",6.8 µM (active)
O=C(O)c1ccccc1C(=O)O,Ki,"protein: Nicotinate-nucleotide pyrophosphorylase [carboxylating], PDB entry 4kww",2.8 µM (active)
O=C(O)c1ccccc1Nc1cccc(Nc2ccccc2C(=O)O)c1C(=O)O,Ki,"protein: Anthranilate phosphoribosyltransferase, PDB entry 4m0r",6.2 µM (active)
O=C(O)c1ccccc1Nc1ccccc1C(=O)O,Ki,"protein: Anthranilate phosphoribosyltransferase, PDB entry 4ij1",4 µM (active)
Cc1ccc(C(=O)O)c(Nc2c(C)cccc2C(=O)O)c1,Ki,"protein: anthranilate phosphoribosyltransferase (AnPRT; trpD), PDB entry 4giu",4.7 µM (active)
NC(=O)SCC(=O)Nc1ccccc1C(=O)O,Ki,"protein: Human cathepsin K mutant C25S, PDB entry 4leg",28 µM (active)
Nc1ccn([C@@H]2O[C@H](CO)[C@@H](O[P+](O)(O)O)[C@H]2O)c(=O)n1,Ki,"protein: Bos taurus ribonuclease A, PDB entry 1rpf",103 µM (active)
Nc1ccn([C@@H]2O[C@H](CO)[C@@H](O)[C@H]2O[P+](O)(O)O)c(=O)n1,Ki,"protein: Bos taurus ribonuclease A, PDB entry 1jvu",7 µM (active)
Nc1ccn([C@@H]2O[C@H](CO[P+](O)(O)O)[C@@H](O)[C@H]2O)c(=O)n1,Ki,"protein: Bos taurus ribonuclease A, PDB entry 1rnm",844 µM (active)
Cc1cc(C)c(/C=N/NC(=O)[C@@H](N)Cc2c[nH]c3ccccc23)c(C)c1,Ki,"protein: Endothiapepsin, PDB entry 4kup",6 µM (active)
Cc1nn(C)c(C)c1Cc1nnc(-c2sc3ccccc3c2OC2CCNCC2)o1,Ki,"protein: Plasmodium vivax N-myristoyltransferase, PDB entry 2yne",0.0027 µM (active)
CC[C@H](C)[C@H](NC(=O)[C@H](CO)NC(=O)[C@@H](NC(=O)[C@@H]1CCCN1C(=O)[C@H](Cc1c[nH]c2ccccc12)NC(=O)[C@@H](N)CCCNC(N)N)[C@@H](C)O)C(=O)N[C@@H](CC(C)C)C(=O)O (H-[Orn(CH(NH2)2)]WPTSIL-OH),Ki,"protein: Golgi-associated PDZ and coiled-coil motif-containing protein, PDB entry 4e35",24 µM (active)
CC[C@H](C)[C@H](NC(=O)[C@H](CO)NC(=O)[C@@H](NC(=O)[C@@H]1CCCN1C(=O)[C@H](Cc1c[nH]c2ccccc12)NC(=O)[C@H](CCCNC(N)N)NC(=O)[C@@H](N)CO)[C@@H](C)O)C(=O)N[C@@H](CC(C)C)C(=O)O (H-S[Orn(CH(NH2)2)]WPTSIL-OH),Ki,"protein: Tax1-binding protein 3, PDB entry 4e3b",0.9 µM (active)
H-SRWPTTRL-OH,Ki,"protein: CFTR Associated Ligand (CAL) PDZ domain, PDB entry 4k76",4.5 µM (active)
CC[C@H](C)[C@H](NC(=O)[C@@H]1CCCN1C(=O)[C@H](CC(=O)O)NC(=O)[C@H](CC(C)C)NC(=O)[C@H](C)NC(=O)[C@@H](N)Cc1c[nH]c2ccccc12)C(=O)N[C@@H](C)C(=O)NCC(=O)N[C@@H](CCCCN)C(=O)N[C@@H](Cc1c[nH]c2ccccc12)C(=O)N[C@@H](CO)C(=O)N[C@@H](CCCNC(N)N)C(=O)O (H-WALDPIAGKWS[Orn(CH(NH2)2)]-OH),Ki,"protein: Acyl-[acyl-carrier-protein]--UDP-N-acetylglucosamine O-acyltransferase, PDB entry 2aq9",0.05 µM (active)
CC[C@H](C)[C@H](NC(=O)[C@H](CCCNC(N)N)NC(=O)CNC(=O)[C@@H](NC(=O)[C@@H](NC(=O)[C@@H](NC(=O)[C@@H](NC(=O)[C@H](CO)NC(=O)CN)C(C)C)C(C)C)[C@@H](C)CC)C(C)C)C(=O)N[C@H](C(=O)N[C@@H](CC(C)C)C(=O)N[C@@H](CO)C(=O)O)[C@@H](C)CC (H-GSVVIVG[Orn(CH(NH2)2)]IILS-OH),Ki,"protein: HCV NS3 protease, PDB entry 1dxp",0.027 µM (active)
CSCC[C@H](NC(C)=O)C(=O)N[C@@H](Cc1c[nH]c2ccccc12)C(=O)N[C@@H](CC(=O)O)C(=O)N[C@@H](Cc1ccccc1)C(=O)N[C@@H](CC(=O)O)C(=O)N[C@@H](CC(=O)O)C(=O)NCCCCCC(=O)N[C@@H](CCSC)C(=O)N1CCC[C@H]1C(=O)N1CCC[C@H]1C(=O)N[C@@H](C)C(=O)N[C@@H](CC(=O)O)C(=O)N[C@@H](CCC(=O)O)C(=O)N[C@@H](CC(=O)O)C(=O)N[C@@H](Cc1ccc(O)cc1)C(=O)N[C@@H](CO)C(=O)N1CCC[C@H]1C(N)=O (Ac-MWDFDD[Ahx]MPPADEDYSP-NH2),Ki,"protein: interleukin-8(IL-8), PDB entry 1ilq",13 µM (active)
H-GGGGGGAVPGSWPW-OH,Ki,"protein: Chymotrypsinogen A, PDB entry 1oxg",2.7e-05 µM (active)
CCC(CC)O[C@@H]1CC(C(=O)O)=C[C@H](n2cc([C@H](O)CC)nn2)[C@H]1NC(C)=O,Ki,"protein: Neuraminidase, PDB entry 4ks4",0.072 µM (active)
CCC(CC)O[C@@H]1CC(C(=O)O)=C[C@H](n2cc(CCCO)nn2)[C@H]1NC(C)=O,Ki,"protein: Neuraminidase, PDB entry 4ks3",0.43 µM (active)
CCC(CC)O[C@@H]1CC(C(=O)O)=C[C@H](n2cc(C(C)(C)O)nn2)[C@H]1NC(C)=O,Ki,"protein: Neuraminidase, PDB entry 4ks5",0.13 µM (active)
CCn1c(O)cc(=O)n(CC)c1=S,Ki,"protein: AmpC beta-lactamase, PDB entry 4kz8",1600 µM (active)
O=C(O)c1ccc(CCNS(=O)(=O)c2ccsc2C(=O)O)cc1,Ki,"protein: AmpC beta-lactamase from E. coli, PDB entry 4jxv",31 µM (active)
O=C(O)C(=O)CO,Ki,PDB entry 4mfe,5400 µM (active)
NCCCC[C@H](NC(=O)[C@H](CCCN=C(N)N)NC(=O)[C@H](CC(N)=O)NC(=O)[C@H](CCC(=O)O)NC(=O)[C@H](CS)NC(=O)CNC(=O)[C@H](CCCN=C(N)N)NC(=O)[C@H](CC(=O)O)NC(=O)[C@H](Cc1c[nH]c2ccccc12)NC(=O)[C@H](CS)NC(=O)[C@@H](N)CCC(N)=O)C(=O)N[C@@H](CS)C(=O)N[C@@H](CC(N)=O)C(N)=O (H-QCWDRGCENRKCN-NH2),Ki,"protein: urokinase-type plasminogen activator (uPA), PDB entry 4mnw",1.72 µM (active)
CC(C)C[C@H](N)C(=O)N[C@@H](CS)C(=O)N[C@@H](CO)C(=O)N[C@@H](CC(=O)O)C(=O)N[C@@H](CCCN=C(N)N)C(=O)NCC(=O)N[C@@H](CS)C(=O)N[C@@H](CCC(=O)O)C(=O)N[C@@H](CC(N)=O)C(=O)N[C@@H](CCCN=C(N)N)C(=O)N[C@@H](Cc1c[nH]c2ccccc12)C(=O)N[C@@H](CS)C(=O)N[C@@H](CCCCN)C(N)=O (H-LCSDRGCENRWCK-NH2),Ki,"protein: urokinase-type plasminogen activator (uPA), PDB entry 4mnx",17.7 µM (active)
C#C[C@@H]1N[C@@H](C)[C@@H](O)[C@H]1O,Ki,"protein: Alpha-L-fucosidase Fuc2970, PDB entry 4pct",0.07 µM (active)
NC(N)NCCCNC(=O)[C@@H]1CCCCN1C(=O)[C@@H](CC1CCCCC1)NCC(=O)O,Ki,"protein: bovine trypsin, PDB entry 1k1o",0.675 µM (active)
Nc1[nH]c(=S)nc2[nH]ncc12,Ki,"protein: PDE10A2, PDB entry 4lkq",450 µM (active)
NC(N)NCCCC[C@H](N)[P+](O)(O)O,Ki,"protein: M1 family aminopeptidase, PDB entry 4k5l",11 µM (active)
NC(N)NCCC[C@H](N)[P+](O)(O)O,Ki,"protein: M1 family aminopeptidase, PDB entry 4k5m",193 µM (active)
C[C@@H]1N[C@@H](C#Cc2ccccc2)[C@H](O)[C@@H]1O,Ki,"protein: Alpha-L-fucosidase Fuc2970, PDB entry 4pcs",0.014 µM (active)
C[C@H](NC(=O)[C@H](C)NC(=O)[C@H](Cc1cc(-c2ccc(-c3cccc(Cl)c3)cc2)no1)C[P+](O)(O)c1ccc(Br)cc1)C(N)=O,Ki,"protein: Macrophage metalloelastase (F171D mutation), PDB entry 4gr0",0.00028 µM (active)
C[C@H](NC(=O)[C@H](C)NC(=O)[C@H](Cc1cc(-c2ccccc2)no1)C[P+](O)(O)c1ccc(Br)cc1)C(N)=O,Ki,"protein: Macrophage metalloelastase (F171D mutation), PDB entry 4gr8",0.0147 µM (active)
N=Cc1nc(N2CCOCC2)nc(N(Cc2ccc(Cl)cc2)C2CCCCC2)n1,Ki,"protein: CATHEPSIN L1, PDB entry 4axm",0.013 µM (active)
C[C@H](NC(=O)[C@H](CO)N[C@H](O)CSCCNC(=O)CCNC(=O)[C@H](O)C(C)(C)CO[P+](O)(O)O[P+](O)(O)OCc1oc(-n2cnc3c(N)ncnc32)c(O)c1O[P+](O)(O)O)C(=O)N[C@@H](CO)C(=O)N[C@@H](CCC(=O)O)C(=O)O,Ki,"protein: N-terminal acetyltransferase A complex subunit nat1, PDB entry 4kvm",8.9 µM (active)
CC(C)C[C@H](NC(=O)[C@@H](NC(=O)CNC(=O)c1ccccc1)C(C)C)C(=O)N[C@@H](CCCCN)C(=O)N[C@@H](CCC(=O)O)C(=O)N[C@@H](Cc1ccc(O)cc1)C(=O)NCC(=O)N[C@H](C(=O)O)C(C)C (Bz-GVLKEYGV-OH),Ki,"protein: NAD-DEPENDENT PROTEIN DEACYLASE SIRTUIN-5, MITOCHONDRIAL zebrafish Sirtuin 5, PDB entry 4uub",17.2 µM (active)
H-PKSFLV-OH,Ki,"protein: LSD1-CoREST complex, PDB entry 3zmu",49.6 µM (active)
H-PTSII-OH,Ki,"protein: CFTR Associated Ligand (CAL) PDZ domain, PDB entry 4joh",450 µM (active)
H-PLSFLV-OH,Ki,"protein: LSD1-CoREST complex, PDB entry 3zmv",55 µM (active)
CC[C@H](C)[C@H](NC(=O)[C@@H](NC(=O)[C@H](CO)NC(=O)[C@@H](N)CC(=O)O)[C@@H](C)CC)C(=O)O (H-DSII-OH),Ki,"protein: CFTR Associated Ligand (CAL) PDZ domain, PDB entry 4k72",1000 µM (active)
O=[N+]([O-])c1ccc(NNC(=S)Nc2ccc(F)cc2)c([N+](=O)[O-])c1,Ki,"protein: GTPase HRas(T35S mutant), PDB entry 2lwi",773 µM (active)
CCCCCCc1cccc(NC(=O)[C@H](N)CC[P+](O)(O)O)c1,Ki,"protein: Lipid G protein-Coupled Receptor, PDB entry 3v2w",0.077 µM (active)
NC(=O)CN[C@@H](C(=O)N1CC[C@H]1C(=O)NCc1ccc(C(N)N)cc1)C1CCCCC1,Ki,"protein: THROMBIN, PDB entry 4bao",0.00429 µM (active)
CN(C)C(=O)CN[C@@H](C(=O)N1CC[C@H]1C(=O)NCc1ccc(C(N)N)cc1)C1CCCCC1,Ki,"protein: THROMBIN, PDB entry 4bam",0.00114 µM (active)
NC(N)c1ccc(CNC(=O)[C@@H]2CCN2C(=O)[C@H](NCC(=O)O)C2CCCCC2)cc1,Ki,"protein: THROMBIN, PDB entry 4bah",0.00201 µM (active)
C[C@@H](O)[C@H](N)C(=O)NS(=O)(=O)c1cccc(-c2ccc3[nH]ncc3c2)c1,Ki,"protein: Threonine--tRNA ligase, cytoplasmic, PDB entry 4hwt",50 µM (active)
Cc1cc(-c2nn(C(C)C)c3ncnc(N)c23)cc2ccc(OCc3ccccc3)nc12,Ki,"protein: Mitogen-activated protein kinase 1 (Q103A, C164L mutant), Rat Erk2, PDB entry 4n4s",0.133 µM (active)
CC(=O)NCCCC[C@H](NC(=O)[C@H](CCCN=C(N)N)NC(=O)[C@H](Cc1cnc[nH]1)NC(=O)[C@@H](N)CCCN=C(N)N)C(=O)N[C@H](C(=O)O)C(C)C (H-RHRK(Ac)V-OH),Ki,"protein: Bromodomain-PHD Finger Module of Human Transcriptional Co-Activator CBP, PDB entry 4n3w",315 µM (active)
OC[C@@H]1[C@@H](O[C@@H]2O[C@H](CO)[C@@H](O)[C@H](O)[C@@H]2O)[C@H](O)[C@H](O)c2nccn21,Ki,"protein: GH26 beta-mannanase CjMan26C from Cellvibrio japonicus, PDB entry 4cd5",0.194 µM (active)
same,Ki,"protein: GH113 beta-mannanase AaManA from Alicyclobacillus acidocaldarius, PDB entry 4cd8",1300 µM (active)
